# High-throughput results: PubChem BioAssay, National Center for Advancing Translational Sciences (NCATS)
# Shiga toxin inh – A qHTS for Small Molecule Inhibitors of Shiga Toxin; 9.2% of 290,000 active; inhibition, % at 38.7 µM; Vero cells, Shiga toxin protein synthesis inhibition reporter; in the data active = inhibition mostly above about 28%, no sharp cut-off; inactive = mostly below about 43%; also: 0% is about no effect
# Pf growth 48h – Primary qHTS for delayed death inhibitors of the malarial parasite plastid, 48 hour incubation. P. falciparum luciferase growth in erythrocytes, 48 h. 5.9% of 310,000 active. Potency, µM (top dose mostly 28.7 µM), without a hit: at the top dose activity change, negative = inhibition, most hits filed as inhibitors. AID 504832, 2011; also: potency is read from the fitted curve at half-maximal effect; % is scaled to controls: 0 for no effect and ±100 for the full control effect
#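 Read-out is firefly luciferase luminescence from an integrated reporter in P. falciparum, so falling signal marks reduced parasite growth. Infected erythrocytes were at 2% hematocrit and 0.1% parasitemia (final) in Albumax-supplemented RPMI 1640.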
# Pf growth 96h – Primary qHTS for delayed death inhibitors of the malarial parasite plastid, 96 hour incubation; P. falciparum luciferase reporter growth, 96 h; Potency, µM (highest dose often 28.7 µM), for inactives: top-dose activity change, negative = inhibition, usual class: inhibitors; 6.9% of 320,000 active; also: potency is read from the fitted curve at half-maximal effect; % is scaled to controls: 0 for no effect and ±100 for the full control effect
#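 Infected RBCs, 2% Hct / 0.05% parasitemia final; luciferase-reporter P. falciparum; cpd 96 h, 37 C, 5% CO2; luciferase detection reagent; luminescence.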
# SARS PLP yeast – qHTS of Yeast-based Assay for SARS-CoV PLP; S. cerevisiae expressing SARS-CoV PLpro, growth rescue; Potency, µM (titrated, usually from 32.9 µM), for the others: at the highest dose activity, positive = growth rescue, actives largely listed as activators; 0.19% of 330,000 active; AID 485353, 2010; calls by dose curve; also: potency is read from the fitted curve at half-maximal effect; 0% is about no effect; nearly all actives have a fitted effect of over 55% in size
# CHX counter – Cycloheximide Counterscreen for Small Molecule Inhibitors of Shiga Toxin; cell reporter, cycloheximide protein synthesis inhibition counterscreen; max response, %; 12% of 300,000 active; AID 2314, 2010; in the data active = max response mostly above about 13%, no sharp cut-off; inactive = mostly below about 14%; also: read at 38.3 µM for the half of the compounds with a filed dose; 0% is about no effect
# AMA1 RON2 block – qHTS for Inhibitors of AMA1-RON; Towards Development of Antimalarial Drug Lead: Primary Screen | Potency, µM (highest dose often 58.2 µM), inactives show top-dose activity change, negative = inhibition, hits mostly inhibitors | 0.2% of 360,000 active | AlphaScreen AMA1-biotinylated RON2 peptide binding;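 also: potency is read from the fitted curve at half-maximal effect; 0% = vehicle wells and -100% = peptide control; nearly all actives have a fitted effect of over 45% in size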
#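 AMA1 (3D7) with his tag at 25 nM final met compounds first, then biotinylated RON2 peptide at 25 nM; detection used donor plus acceptor beads, 10 µg/mL apiece, read by AlphaScreen after 30 min at room temperature.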
# Numbers without * were called inactive; ? = inconclusive; · = no result given. Shown are actives, neighbours in structure and some others; about 19% of the full set was active somewhere. Unless noted, calls follow the shape of the dose curve; as a rule, active = well fitted curve in the direction sought with a large enough effect; inconclusive = small, poorly fitted or top-dose-only effect, or another doubt; inactive = no such curve, though single readings can be large; an effect the other way counts as inactive or inconclusive.
SMILES,Shiga toxin inh,Pf growth 48h,Pf growth 96h,SARS PLP yeast,CHX counter,AMA1 RON2 block
COc1ccc(N2CCN(CC(=O)Nc3nc4c(s3)CC(C)CC4)CC2)cc1 (stereo not given),14,-1%,-18%,-6%,-2,-20%
COC(=O)CNC(=O)C1(C)C=CCN1C(=O)c1ccccc1 (stereo not given),94*,19%,-13%,-4%,40*,6%
CCC(C)NC(=O)CC(C)C (stereo not given),-3,-19%,-4%,0%,-1,-7%
Cn1c(SCC(=O)N(C2CCCCC2)C2CCCCC2)nnc1-c1cccs1,-4,12µM*,·,3%,-2,0%
Cc1csc(SCC(=O)Nc2cccc3nsnc23)n1,24,52%,?,-4%,20*,83%
CC(=O)NCc1ccc2[nH]c(C)cc2c1,4,14%,0%,-2%,-4,6%
CCCCCCN(C(=O)CCCCCN1C(=O)NC(c2ccc(-c3ccccc3)cc2)C(C(=O)OCc2ccccc2)=C1C)C(C(=O)NCCCC)c1cccc(C(=O)OC)c1 (stereo not given),-5,1.9µM*,1.7µM*,2%,-4,·
CCC(CC)NCC(O)COc1ccc(Br)cc1 (stereo not given),-11,3.7µM*,7.4µM*,-1%,-5,-13%
O=C(CSC1=N/C(=C/c2ccco2)C(=O)N1c1ccc(OC(F)F)cc1)NC1CCS(=O)(=O)C1 (stereo not given),24*,3%,-11%,-1%,17,-6%
CCOC(=O)C1(C)CCCN1C(=O)c1sccc1C (stereo not given),·,·,·,·,·,19%
Cc1cc2cc(CNC(=O)c3cc4ccccc4o3)ccc2n1C,-3,12µM*,15µM*,-14%,-3,·
CC(=O)C(Sc1nc(N2CCOCC2)nc(N2CCOCC2)n1)C(=O)Nc1ccccc1 (stereo not given),24,-10%,·,-2%,14,-15%
CN(CCOc1ccc(Cl)cc1)CC(O)c1ccccc1 (stereo not given),-11,9.3µM*,?,1%,5,2%
Cc1ccn2c(Nc3ccccc3C)c(-c3ccccn3)nc2c1,34,?,-15%,-33%,-2,-54%
CCOCCCNC(=O)C(Cc1ccccc1)NC(=O)c1ccco1 (stereo not given),25,-11%,35%,0%,-3,-3%
Brc1ccc(N=Nc2ccc3ccccc3n2)cc1,54*,0.33µM*,?,-1%,36*,?
Cc1ccc(C(=O)Nc2ccc3nc(C)sc3c2)o1,·,·,·,·,·,-4%
O=C(NCc1nc2ccccc2[nH]1)C1=C[C@@H](c2ccccc2)C[C@@H](OCc2ccc(CO)cc2)O1,4,?,-16%,-1%,6,28%
O=C(NCc1c(Cl)cccc1Cl)c1[nH]c(C(F)(F)F)nc1-c1ccccc1,·,·,·,·,·,55%
Fc1ccc(CNc2ccc(N3CCN(Cc4ccccc4)CC3)cc2)cc1,12,-22%,9.3µM*,-6%,6,?
Cc1ccc(C2(C(=O)N3CCC(n4nc(-c5ccccc5)oc4=O)CC3)CC2)cc1,33,?,-1%,-8%,12,-6%
Cn1/c(=N\NC(=O)c2ccccc2Cl)sc2ccccc21,75*,178%,?,1%,31*,?
CCOc1cccc(C(=O)Nc2nc(-c3ccc(S(=O)(=O)N4CCOCC4)cc3)cs2)c1,-9,5.2µM*,·,2%,3,-8%
O=C(Nc1ccc(O)cc1)C1CC=CCC1 (stereo not given),24,?,19%,3%,2,6%
COc1ccc2cc3cc(C(=O)N4CCCCCC4)oc3nc2c1,72*,0%,?,-23%,41*,-3%
CSCc1c(C(=O)Nc2ccccc2N2CCOCC2)oc2ccccc12,·,12µM*,-113%,-2%,·,-1%
Nc1ncc2c(n1)-c1ccccc1CC2,33,3.7µM*,39%,-5%,13,-2%
